40 compounds from PubChem BioAssay (NCI) can be followed below.

This is part of a sample that, as a whole, favours compounds with a hit. Of some 83,000 tested, about 20% had one in any assay.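 Treatment: one concentration, 48 hours, 96-well format. Scoring: percent growth, with anything below 10 considered active.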 Active and inactive are the calls of the source.

This assay concerns EKVX NSCLC. In words: NCI-60 one-dose screen, 48 h (100 = growth as untreated, 0 = no growth, -100 = all killed). As to conditions: 10 µM unless noted. As for the experimental part: Growth inhibition of the EKVX human Non-Small Cell Lung tumor cell line is measured as a screen for anti-cancer activity. Cells are grown in 96 well plates and exposed to the test compound for 48 hours. Compounds are tested at a single concentration, which is 10^-5 M for most compounds. The reported endpoint is percent growth (GI% or GIPRCNT), where numbers from 0 - 100% represent growth inhibition, and numbers from -100% - 0 represent cell death. For example, a value of 40 represents 60% growth inhibition. A value of 0 means no net growth occurred over the course of the experiment. A value of -40 indicates 40% of cells at the beginning of the experiment died by the end of the experiment. A value of -100 means all cells are dead at the end of the experiment.
NCI-60 Human Tumor Cell Lines Screen was performed using the standard one-dose NCI protocol, which is described in more detail at https://dtp.cancer.gov/discovery_development/nci-60/default.htm.
Compounds with GIPRCNT values below 10 were considered active. Activity score was based on GIPRCNT using the following formula: […]
Score is 0 for GIPRCNT values of 100 or above, 50 for GIPRCNT values of 0, and 100 for GIPRCNT values of -100.
For the compound `Nc1cccc2c1Oc1ccccc1O2`, the growth was 99.7% (inactive).
For `N#C[Se]CCN1C(=O)C2C(C1=O)[C@H]1C=C[C@@H]2S1` (stereo not given in full) the value was -51.6% (active); for `[O]=[Sn]([CH]1CCCCC1)[CH]1CCCCC1`, -24.3% (active).
Take `COc1ccc(NP2(=O)OCC(C)(N)CO2)cc1` (stereo not given): the growth was 120% (inactive).
Consider `COc1cccc2c1C(=O)c1c(O)c3c(c(O)c1C2=O)CC(O)(/C(C)=N/NC(=O)CCC(=O)N/N=C(\C)C1(O)Cc2c(O)c4c(c(O)c2C(OC2CC(N)C(O)C(C)O2)C1)C(=O)c1c(OC)cccc1C4=O)CC3OC1CC(N)C(O)C(C)O1` (stereo not given), for which the growth was -19.4% [5 µM] (active).
As to `NS(=O)(=O)c1nc[nH]c1[N+](=O)[O-]`, the growth was 117% (inactive).
Under `C[C@]12CC[C@@H]3C4=C(CC[C@H]3[C@@H]1CC[C@@H]2O)CC(=O)CC4` stands 72% (inactive); under `O=C1NC(=O)C(=Cc2cn(Cc3ccccc3)c3ccccc23)C(=O)N1`, 63.7% (inactive).
Under `CC12CCC(=O)C=C1CCC1C2CCC2(C)C(C(=O)COC(=O)Cc3ccc(N(CCCl)CCCl)cc3)CCC12` (stereo not given) stands 53.1% (inactive).
Consider `O=C(CCF)c1ccc(O)cc1`, for which the growth was 99.3% (inactive).
For the compound `COc1cc2c(cc1OC)CN(C)C(C)C2` (stereo not given), the growth was 109% (inactive).
Under `C=CC(O)CN1CC1CC` (stereo not given) stands 102% (inactive); under `COc1c(O)c2c3c(c1OC)-c1ccccc1CC3N(C)CC2` (stereo not given), 115% (inactive).
On to `CC1(C)N=C(N)N=C(N)N1c1ccc(CCC(=O)Nc2cccc(S(=O)(=O)F)c2)cc1`, for which the growth was 56.8% (inactive).
For `OC1CCCCC1N1CCC(c2ccccc2)CC1` (stereo not given), the growth was 104% (inactive).
Consider `Cn1cnnc1[S-].[Au+].c1ccc([PH+](c2ccccc2)c2ccccc2)cc1`, for which the growth was 60.7% (inactive).
For `c1ccc(-c2ccc3ccccc3[o+]2)cc1` the value was 87.1% (inactive).
As for `CC(=O)C1CCC2C3CC=C4CC(OC(=O)Cc5ccc(N(CCCl)CCCl)cc5)CCC4(C)C3CCC12C` (stereo not given), the growth was 83.1% (inactive).
Under `CCCCNCCc1ccccn1` stands 120% (inactive); under `S=P(Nc1ccccc1)(Nc1ccccc1)c1ccccc1`, 90% (inactive).
For `C[C@]12C[C@H](O)[C@H]3[C@@H](CCC4=CC(=O)CC[C@@]43C)[C@@H]1CC[C@@H]2O` the value was 94.8% (inactive).
For `CC(C)(NC(=O)c1nn(CCCCCF)c2ccccc12)c1ccccc1` the value was 94.7% (inactive); for `C[C@]12CC[C@@H]3c4ccc(OC(=O)Cc5ccc(N(CCCl)CCCl)cc5)cc4CC[C@H]3[C@@H]1CC[C@@H]2OC(=O)Cc1ccc(N(CCCl)CCCl)cc1`, 110% (inactive); for `NCCc1cc(O)c(O)cc1O`, 102% (inactive).
In the case of `Cc1ccc(C(=O)C2CN(C)CCC2(O)c2ccc(C)cc2)cc1` (stereo not given), the growth is 111% (inactive).
Under `CC(C)Nc1ccc(Nc2ccccc2)cc1` stands 29.4% (inactive); under `CC1(CF)NC(=O)NC1=O` (stereo not given), 104% (inactive); under `NC(Cc1ccc2c(c1)OCO2)c1ccc2c(c1)OCO2` (stereo not given), 126% (inactive).
Consider `CC12CC[C@H](O)C=C1/C(=N/O)CC1C2CCC2(C)C1CC[C@@H]2O` (stereo not given in full), for which the growth was 89.6% (inactive).
Under `c1ccc(CCN2CCCCC2Cc2ccccc2)cc1` (stereo not given) stands 93.4% (inactive); under `CC1([N+](=O)[O-])COP(=O)(Nc2ccc(F)cc2)OC1` (stereo not given), 115% (inactive).
Under `COc1cc(NCCCCCN=C(N)N)c2ncccc2c1` stands 65.4% (inactive); under `COc1ccc(C(c2ccc(OC)cc2)C(Cl)(Cl)Cl)cc1`, 95.7% (inactive).
Under `CCN1CC2(CN(CC)C1=S)C(=O)NC(=O)NC2=O` stands 99% (inactive).
As for `COc1ccc(OC)c(/C=C(/C)[N+](=O)[O-])c1`, the growth is 83.9% (inactive).
For `CN(Cc1cccnc1)N=O`, the growth is 99.9% (inactive).
Under `O=CN1N=C(c2ccccc2)CC1c1sc(N(CCCl)CCCl)nc1Cl` (stereo not given) stands 89.5% (inactive).
For `CC(/C=N/N=C(N)N)=N\N=C(N)N` the value was 89.8% (inactive); for `CC(=O)O[C@H]1C[C@H](O[C@H]2[C@@H](O)C[C@H](O[C@H]3[C@@H](O)C[C@H](O[C@H]4CC[C@@]5(C)C(CCC6C5C[C@@H](O)[C@]5(C)[C@@H](C7=CC(=O)OC7)CC[C@]65O)C4)O[C@@H]3C)O[C@@H]2C)O[C@H](C)[C@H]1O[C@@H]1O[C@H](CO)[C@@H](O)[C@H](O)[C@H]1O` (stereo not given in full), -98.3% (active).
Under `CC[C@H](C)[C@H](NC(=O)Nc1ccccc1)C(=O)N(C)[C@H](C[C@@H](OC(C)=O)c1nc(C(=O)N[C@@H](Cc2ccccc2)C[C@H](C)C(=O)OC)cs1)C(C)C` stands 33.2% (inactive).
